Source: PubChem BioAssay (NCI)
Compounds without any hit were thinned out: in the full panel of roughly 79,000, 15% have a hit. A number with no mark means an inactive call. Cut-off read from the data, not from the text of the source: active = growth inhibition above about 70%; inactive = the rest. Where a SMILES comes first, the peptide text is derived from it. The star is where a group is joined. Boc = CC(C)(C)OC(=O)*; OBn = c1ccc(CO*)cc1

Assay: NCI Yeast Anticancer Drug Screen. Data for the sgs1 mgt1 strain (AID 161);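 note: 0% = growth of cultures given vehicle only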
Conditions: S. cerevisiae sgs1 mgt1 strain, at 50.0 µM, active compounds read high
Outline: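 Genetically altered yeast, compound exposure, growth inhibition relative to vehicle.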

In order of falling growth inhibition:
1. c1ccc2cc3c(cc2c1)OP1(=NP2(=NP4(=N1)Oc1cc5ccccc5cc1O4)Oc1cc4ccccc4cc1O2)O3  33.6%
2. CN(N=O)C(=O)NC(C=O)C(O)C(O)C(O)CO (stereo unspecified)  28.4%
3. N#Cc1cccc2c(S(=O)(=O)O)cccc12  11.6%
4. CC(C)CC(NC(=O)OC(C)(C)C)C(=O)NC(CCC(=O)OCc1ccccc1)C(N)=O (stereo not drawn) (Boc-Leu-Glu(OBn)-NH2; configuration not given here)  8.65%
5. CC(=O)/C(=C\n1c(=S)[nH]c2ccc([N+](=O)[O-])cc21)C(=O)Nc1ccccc1C  -5.05%
6. N#CC(c1ccccc1)N1CCCN(C(C#N)c2ccccc2)C1c1ccccc1O (stereo unspecified)  -6.85%
